A selection: hits, their analogues and other compounds. The true share with any hit is near 3.5%.
GPR151 ag = activators of human GPR151; PathHunter beta-arrestin GPR151 cells, luminescence; activation, % at 11.2 µM; 650,000 compounds, 1% hits; AID 1508602; in the data active = activation above about 4.9%;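 note: 0% = median of compound wells and 100% = cells with positive control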
FBW7 act = activators of human E3 ligase FBW7; 650,000 compounds, 0.13% hits; Q969H0; AlphaScreen FBW7–phospho-cyclin E peptide binding, activator screen; normalized activity (activation), % at 26.1 µM; AID 1259310; in the data active = normalized activity above about 1.9%;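 note: purified mutant Fbw7 with reduced substrate affinity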
Target sequence (Q969H0 whole entry, looked up): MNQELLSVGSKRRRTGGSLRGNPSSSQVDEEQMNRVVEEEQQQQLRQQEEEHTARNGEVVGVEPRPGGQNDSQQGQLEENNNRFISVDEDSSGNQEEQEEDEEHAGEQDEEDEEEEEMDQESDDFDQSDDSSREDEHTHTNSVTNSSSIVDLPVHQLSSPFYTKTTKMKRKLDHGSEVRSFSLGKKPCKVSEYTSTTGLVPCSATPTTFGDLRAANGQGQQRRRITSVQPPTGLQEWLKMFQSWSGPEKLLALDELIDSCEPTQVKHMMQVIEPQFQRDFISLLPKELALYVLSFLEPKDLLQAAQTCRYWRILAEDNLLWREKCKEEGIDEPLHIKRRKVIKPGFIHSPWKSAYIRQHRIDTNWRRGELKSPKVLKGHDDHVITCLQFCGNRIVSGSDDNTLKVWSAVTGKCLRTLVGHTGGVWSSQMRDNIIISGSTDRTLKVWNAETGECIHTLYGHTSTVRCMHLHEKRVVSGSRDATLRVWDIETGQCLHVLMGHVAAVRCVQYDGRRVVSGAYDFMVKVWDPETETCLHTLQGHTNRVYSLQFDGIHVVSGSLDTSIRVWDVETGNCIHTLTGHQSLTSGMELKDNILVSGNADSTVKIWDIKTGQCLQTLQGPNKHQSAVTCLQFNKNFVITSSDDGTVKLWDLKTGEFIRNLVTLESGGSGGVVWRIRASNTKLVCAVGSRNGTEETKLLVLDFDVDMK
MITF inh = blocks human microphthalmia-associated transcription factor; AID 1259374; O75030; 650,000 compounds, 0.91% hits; inhibition, % at 2.6 µM; AlphaScreen MITF homodimerization, bead proximity signal; in the data active = inhibition above about 50%;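 note: 0% = vehicle wells with protein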
TEAD-YAP block = TEAD-YAP interaction inhibition; AID 1259422; 640,000 compounds, 1.4% hits; HEK-TIYL cells, TEAD-Gal4/YAP UAS-luciferase luminescence; inhibition, % at 9.12 µM; in the data active = inhibition above about 32%;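 note: 0% = median of test compound wells and 100% = reference inhibitor wells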
MITF confirm = human MITF inhibition, confirmation | shares compounds with MITF inh | 4,700 compounds, 16% hits | AlphaScreen MITF homodimerization, biotin/His-MITF beads | inhibition, % at 2.6 µM;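 active = inhibition above a cutoff derived from the DMSO control wells, cut at about 28% in these data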;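 note: 0% = MITF dimer wells with DMSO only; inhibitors lower the bead chemiluminescence by keeping MITF from dimerizing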
AlphaScreen DR = optically interferes with AlphaScreen signal in dose response. AlphaScreen optical interference counterscreen, cell-free. IC50, µM. 480 compounds, 6% hits. shares compounds with MITF inh. AID 1259373; call rule not given here
AS interf ctr = AlphaScreen optical interference, counter-screen; AID 1259376; shares compounds with MITF inh; inhibition, % at 2.6 µM; LysRS AlphaScreen counterscreen, signal interference, triplicate; 4,700 compounds, 7.6% hits;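 active = inhibition above a cutoff derived from the DMSO control wells, cut at about 30% in these data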
An asterisk follows results filed as active; . = no result shown.

SMILES | GPR151 ag | FBW7 act | MITF inh | TEAD-YAP block | MITF confirm | AS interf ctr | others
Cc1ccc(Cl)c(OCCCN2CCOCC2)c1 | 0.1 | -0.1 | 54.5* | -13.3 | 13.1 | 14.2
CCc1nc2ccccc2c(NC(=O)CNC(C)(C)CC(C)(C)C)c1C | 0.5 | -0.1 | 70.0* | 1.4 | 13.7 | -6.1
Cc1ccccc1CN1CCN(C2CCCC(C)C2)CC1 (stereo not given) | -1.2 | 0.1 | 76.4* | -6.2 | -15.0 | 3.5
COc1cc(OC)c(OC)cc1CN1CCN(Cc2cc(OC)c(O)c(OC)c2)CC1 | -0.6 | -0.3 | 60.1* | -2.6 | 1.6 | 8.6
C=CCn1c(=O)c2c(nc3n(-c4ccc(Cl)cc4)c(C)c(C)n23)n(C)c1=O | -1.0 | 0.3 | 12.5 | 11.4 | . | .
CCN1CCN(CCCNC(=O)COc2ccc3c(c2)C(=O)CC(C)(C)O3)CC1 | 0.9 | 0.2 | 57.3* | 5.5 | -1.5 | 9.9
c1ccc(Oc2cccc(OCCN3CCNCC3)c2)cc1 | 0.0 | 0.1 | 70.8* | -12.4 | 13.2 | -6.5
O=C1c2cccnc2C(=O)N1c1ccccc1 | -0.4 | 0.0 | 70.1* | -9.5 | -15.5 | 17.9
COc1cc2c(cc1OC)C(COc1cccc(C(F)(F)F)c1)N(C(=O)c1ccc3c(c1)OCO3)CC2 (stereo not given) | -0.1 | 0.2 | -7.9 | -8.7 | . | .
COc1cc(CN2CCN(c3ccccc3F)CC2)c([N+](=O)[O-])cc1OC | -0.4 | 0.1 | 64.3* | -2.5 | 12.0 | 6.0
COc1ccccc1C1NC(=S)NC(C)=C1C(=O)c1ccccc1 (stereo not given) | 2.5 | -0.1 | 9.0 | 3.1 | . | .
Nc1ccccc1N=Cc1sc2ccccc2c1O | -4.5 | -0.1 | 23.0 | -31.7 | . | .
COc1cc(CN2CCN(Cc3ccc(C(F)(F)F)cc3)CC2)cc(OC)c1OC | -0.5 | 0.7 | 84.9* | 19.1 | 4.5 | 17.4
COc1cccc(CN2CCC(C(=O)N3CCN(c4ccccc4F)CC3)CC2)c1OC | -1.1 | 0.0 | 52.1* | 0.8 | 7.5 | 11.0
CCCCCCOc1ccc(OC(=O)c2cccc(C(=O)Oc3ccc(OCCCCCC)cc3)n2)cc1 | 0.9 | 0.2 | -4.7 | 0.0 | . | .
O=C1NC(=S)N/C1=C\c1ccc(-c2cccc([N+](=O)[O-])c2)o1 | -0.8 | -0.1 | -5.5 | -2.9 | . | .
CCOC(=O)c1cc(-c2ccc(/C=C3\C(=O)N(c4ccc(S(N)(=O)=O)cc4)N=C3C(F)(F)F)o2)ccc1Cl | -0.6 | 0.3 | -3.3 | -1.1 | . | .
O=C(c1ccc([N+](=O)[O-])o1)c1sc(N2CCOCC2)nc1-c1cccs1 | -1.6 | -0.1 | 6.5 | 5.5 | . | .
CCOc1ccc2nc(N=C(NC(=O)CC)NC(=O)CC)nc(C)c2c1 | -0.9 | -0.1 | 110.0* | -35.4 | 3.2 | 6.3
CC1CCCCN1C(=O)c1ccc(I)o1 (stereo not given) | 0.1 | 0.2 | 4.2 | -7.5 | . | .
CS(=O)(=O)N1CCN(Cc2ccccc2C(F)(F)F)CC1 | -1.3 | -0.1 | 70.9* | -0.3 | -1.0 | 4.7
COc1ccc(-c2cccc(NC(=O)c3c(F)cccc3F)c2)nn1 | -0.6 | -0.1 | -5.3 | -3.5 | . | .
O=C(Nn1c(-c2ccc(Br)o2)nc2ccccc2c1=O)c1cc(-c2ccc(F)cc2)nc2ccccc12 | 2.6 | 0.2 | 9.6 | -3.0 | . | .
CC(C)(C)NCC(=O)Nc1c2c(nc3c1CCC3)CCCC2 | 0.1 | -0.1 | 74.8* | 5.0 | 3.2 | -3.0
CCNc1nc(NCc2cccnc2)c2ncn(-c3ccccc3)c2n1 | -1.1 | 0.4 | 21.1 | 4.9 | . | .
SMILES | GPR151 ag | FBW7 act | MITF inh | TEAD-YAP block | MITF confirm | AS interf ctr | others
O=C(COc1ccc(Cl)cc1)NC(=O)NCc1ccco1 | -0.7 | 0.0 | -17.0 | 8.2 | . | .
Fc1cccc(CN2CCN(Cc3cccc4ccccc34)CC2)c1 | -0.1 | 0.0 | 86.2* | -2.6 | 4.9 | 19.0
Cc1nc(-c2cccc(C(F)(F)F)c2)c(C)[nH]1 | -0.8 | -0.1 | 13.2 | 0.9 | . | .
O=C(O)c1ccc(CNC(=O)c2cocc2C(=O)O)o1 | -0.6 | 0.0 | 55.0* | -3.9 | 38.1* | 6.9 | AlphaScreen DR=>7.32
COc1ccccc1OCC#CCNC1CCCC1 | -2.2 | 0.5 | 55.4* | -0.9 | 3.3 | 9.2
c1ccc(COC2CCCN(Cc3nc(-c4cccs4)no3)C2)nc1 (stereo not given) | 0.3 | -0.1 | -8.6 | 5.4 | . | .
CCN(CC)Cc1ccc(O)c2ncccc12 | -2.1 | -1.1 | 93.3* | 50.9* | 101.8* | 100.3*
COc1ccc(C(=O)NC2CC2)cc1OC1CCN(CC2CC=CCC2)CC1 (stereo not given) | 3.1 | -0.1 | 3.4 | 0.1 | . | .
COCCNc1ccc2ncc(-c3cccc(N(C)C)c3)n2n1 | -0.2 | -0.6 | 10.2 | 15.7 | . | .
O=C(Nc1ccc(F)c(Cl)c1)c1cccc2ccccc12 | -0.6 | 0.0 | -0.8 | -43.3 | . | .
CSc1ccc(CN2CCN(C(=O)c3ccc(F)cc3)CC2)cc1 | -1.3 | 0.6 | 54.7* | 44.0* | 6.7 | 12.4
Cc1cccc(NC(=O)C2C3C=CC(C4CC34)C2C(=O)O)c1C (stereo not given) | 3.7 | 0.0 | 54.9* | 5.0 | 17.1 | 15.4
C(=N\Nc1nncc2ccccc12)/c1ccccn1 | -1.6 | -0.5 | 81.9* | 77.7* | 18.0 | 28.5
C=CCc1cccc(Cl)c1OCCN1CCNCC1 | -0.2 | 0.4 | 55.6* | 7.1 | -14.4 | -1.9
CN(CCc1ccccn1)Cc1ccccc1[N+](=O)[O-] | -0.2 | 0.0 | 57.1* | 1.5 | 10.7 | 0.7
COc1ccc(C(=O)Nc2ccc3nn(-c4ccc(C)cc4)nc3c2)cc1Br | -1.4 | -0.1 | -0.5 | 1.4 | . | .
COC(=O)c1c(C)oc2ccc(NS(=O)(=O)c3cc(C)ccc3C)cc12 | 1.3 | -0.1 | -4.1 | 30.8 | . | .
CC(C)CN1C(=O)c2ccc(C(=O)O)cc2C1=O | -0.8 | 0.2 | 15.9 | 2.7 | . | .
CCN1CCN(CC(=O)N/N=C/c2ccc(N(C)C)cc2)CC1 | 1.4 | 0.0 | 51.8* | 1.6 | 26.0 | 6.4
Cc1ccc2nc(N(CCCn3ccnc3)C(=O)c3ccc(F)cc3)sc2c1 | -0.2 | -0.4 | 4.3 | -2.5 | . | .
Cc1ccc(N[C@@H]2OC[C@@H](O)C(O)C2O)cc1N[C@@H]1OC[C@@H](O)C(O)C1O (stereo not given in full) | -0.9 | 0.1 | 72.3* | 15.1 | 70.8* | 13.0
OC(CNNc1c(F)c(F)cc(F)c1F)COc1ccccc1 (stereo not given) | -2.1 | -0.3 | 58.4* | -6.9 | -1.2 | 1.8
COc1cc(CN2CCCC(O)C2)c([N+](=O)[O-])cc1OC (stereo not given) | -0.8 | 0.1 | -15.1 | -0.7 | . | .
O=C(CNCCCN1CCOCC1)Nc1ccc(N2CCCCCC2)cc1 | -0.9 | -0.1 | 75.2* | -3.5 | 5.3 | 25.0
Cc1cc(C)cc(N2C(=O)NC(=O)/C(=C\c3ccc([N+](=O)[O-])o3)C2=O)c1 | -0.4 | 0.2 | 36.9 | 0.5 | . | .
CCOC(=O)c1c(NC(=O)/C(C#N)=C/c2cccnc2)sc2c1CCCC2 | 2.7 | -0.1 | -4.6 | 4.4 | . | .
COc1ccc(C(=O)NCc2nnc(SCC(=O)N3CCc4ccccc43)n2-c2cccc(C)c2)cc1OC | 0.1 | -0.1 | -6.2 | -12.2 | . | .
O=C(CNCCN1CCOCC1)Nc1ccc(N2CCCCC2)cc1 | 0.4 | 0.2 | 93.0* | 1.4 | -15.7 | -5.0
CCN(CC)C(=O)Cn1cnc2sc(C(=O)Nc3cc(OC)ccc3OC)c(C)c2c1=O | -0.4 | 0.0 | 3.2 | 0.0 | . | .

From PubChem
